Screening results: PubChem BioAssay, Fisher Drug Discovery Resource Center
mcGAS lum = cyclic GMP-AMP synthase inhibitors, mouse, primary biochemical chemiluminescence; Q8C6L5; recombinant cGAS, Kinase-Glo ATP depletion luminescence; inhibition, % at 12.5 µM; hit rate 0.15% among 160,000; AID 1259399, 2018;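 further: 0% = negative control wells and 100% = reference inhibitor with no enzyme activity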
Target sequence (Q8C6L5 whole entry, looked up): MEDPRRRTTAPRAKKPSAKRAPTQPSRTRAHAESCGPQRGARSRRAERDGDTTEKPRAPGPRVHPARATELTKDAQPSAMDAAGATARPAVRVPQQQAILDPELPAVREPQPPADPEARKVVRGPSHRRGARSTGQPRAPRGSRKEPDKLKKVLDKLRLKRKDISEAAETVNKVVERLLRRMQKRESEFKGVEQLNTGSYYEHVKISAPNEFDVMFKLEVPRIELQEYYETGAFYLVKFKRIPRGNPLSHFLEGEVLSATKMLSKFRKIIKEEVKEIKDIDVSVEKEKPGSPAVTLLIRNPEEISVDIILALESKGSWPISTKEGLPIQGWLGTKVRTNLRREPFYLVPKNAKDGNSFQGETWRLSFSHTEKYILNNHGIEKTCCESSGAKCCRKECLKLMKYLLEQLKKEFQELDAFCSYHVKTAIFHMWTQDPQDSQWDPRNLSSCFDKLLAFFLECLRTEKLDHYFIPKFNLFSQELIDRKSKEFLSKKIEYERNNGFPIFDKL
NPYLR7 agonist = agonists of mosquito NPYLR7 receptor, primary screen, cell-based, Aedes aegypti, calcium fluorescence, mosquito biting behavior; Aedes aegypti neuropeptide Y-like receptor 7 (NPYLR7); HEK293T NPYLR7/Galpha15, GCaMP6s calcium fluorescence; activation, % at 10 µM; hit rate 0.15% among 270,000; AID 1259423, 2018; in the data active means activation above about 40%;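 further: 0% = vehicle and 100% = reference agonist at the receptor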
hcGAS lum = Primary biochemical luminescence assay for human cyclic GMP-AMP synthase inhibitors; recombinant h-cGAS, ATP depletion, Kinase-Glo luminescence; AID 1259398, 2018; hit rate 0.081% among 290,000; inhibition, % at 12.5 µM;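 further: 0% = vehicle reaction and 100% = reaction without DNA for no activity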
An asterisk follows results filed as active; / = no result shown. Hits are enriched below; roughly 0.28% of the tested compounds scored in any of these assays. Unless noted, no stated cut-off is given here; in the data, active means inhibition above about 40%; inactive means the rest.

SMILES | mcGAS lum | NPYLR7 agonist | hcGAS lum
CN(C)S(=O)(=O)c1cccc(NC(=O)CN2CCCc3cc(F)cc(F)c32)c1 | / | 2.0 | -2.4
CCC(C(=O)N1CCC2(CC1)NC(=O)c1cc(F)c(F)cc1N2)c1ccccc1 (stereo unspecified) | -5.7 | 3.2 | -6.5
COCCCN(CC(=O)N(CCc1c[nH]c2ccccc12)Cc1ccccc1)C(=O)Cc1ccc(OC)cc1 | -4.5 | 20.3 | -9.5
COc1ccc(CCNC(=O)c2c(C)noc2-c2cccs2)cn1 | 67.8* | 4.4 | 1.2
Cc1nc(CCNC(=O)c2cc(C(C)C)on2)sc1C | / | 0.3 | -3.8
CC1(C)CNC2(S1)C(=O)Nc1ccc(Cl)cc12 (stereo unspecified) | / | 28.0 | -1.2
CCN(CC)C(=O)COC(=O)c1cccc(N2CC(=O)C(c3nc4ccccc4s3)C2=N)c1 (stereo unspecified) | -6.3 | -1.2 | -7.6
Nc1c(O)ccc2c1C(=O)c1ccccc1C2=O | -5.6 | 1.9 | -7.1
NCCc1ccc(O)c(O)c1 | -7.6 | 10.4 | -8.7
N#Cc1c(C(F)(F)F)cc(=O)n2c1[nH]c1ccccc12 | / | -3.2 | 46.0*
COc1ccc(/C=C2\Oc3c4c(cc(C)c3C2=O)OCN(CC2CCCO2)C4)cc1OC (stereo unspecified) | 3.3 | 14.6 | 1.0
Cc1ccc(-c2cc(C(=O)O)[nH]n2)cc1C | -4.9 | -4.7 | -1.1
CC(C)NCc1nccn1Cc1ccccc1C(F)(F)F | -2.9 | -3.7 | 1.7
C[C@@H]1OC(O[C@H]2[C@H](OC(=O)[C@]34CCC(C)(C)CC3C3=CCC5[C@@]6(C)CC[C@H](OC7O[C@@H](C)[C@H](O[C@@H]8OC[C@@H](O)[C@H](O)[C@H]8O)[C@@H](O)[C@H]7O)C(C)(C)C6CC[C@@]5(C)[C@]3(C)CC4O)OC[C@H](O)[C@H]2O)[C@H](O)[C@H](O)[C@H]1O[C@@H]1O[C@H](CO)[C@@H](O)[C@H](O)[C@H]1O (stereo partly specified) | / | 54.1* | -1.4
N#C/C(=C/c1ccc(N2CCCCC2)o1)c1cccc(F)c1 | / | 63.4* | -1.2
CC(C)NC(=O)C(C#N)=Cc1ccc(Cl)cc1Cl | 10.3 | -0.2 | -1.4
COc1cccc(CN(CC2CC(c3ccccc3Cl)=NO2)C(=O)c2cccc(F)c2)c1 (stereo unspecified) | -3.1 | 3.2 | 1.4
COc1ccc(NC(=O)CN2C(=O)c3ccccc3NC23CCN(C)CC3)cn1 | / | 49.4* | -12.0
COc1ccccc1N=c1oc2ccc3ccccc3c2cc1-c1nc2ccccc2[nH]1 | / | -2.7 | -1.2
CC(=O)Oc1c(-c2ccc(NC(=O)C3CCCC3)cc2)c(-c2ccc3c(c2)OCO3)nn1-c1cccc(C)c1 | -2.9 | 4.8 | -4.2
O=C(O)c1cccnc1S(=O)(=O)C(F)(F)F | / | 9.8 | -8.2
CCCS(=O)(=O)N1CCN=C1SCc1ccccc1C | -9.5 | 44.4* | -13.2
O=C(/C=C/c1ccc(Cl)cc1Cl)n1cccn1 | 43.7* | -10.4 | 4.0
CCC(=O)N1CCCC1(C)C(=O)Nc1ncc(C)s1 (stereo unspecified) | -7.7 | 6.4 | -17.5
CCCC1CCC(C(=O)Nc2nnc(SCC)s2)CC1 (stereo unspecified) | -6.4 | 54.8* | -2.6
SMILES | mcGAS lum | NPYLR7 agonist | hcGAS lum
Cc1csc(C(C#N)C(=O)c2cn(CC(=O)C(C)(C)C)nn2)n1 (stereo unspecified) | -6.8 | -1.5 | 45.2*
CCN(CC)Cc1c(O)cc(C)c2c1O/C(=C\c1cc3ccccc3o1)C2=O | -1.9 | 69.5* | -2.4
COCc1cc(C)nc(N/N=C\c2cc(I)c(OC)c(OC)c2)c1C#N | -4.6 | -1.9 | -2.9
CCCNc1nc2ccccn2c(=O)c1C=C1SC(=S)N(CC(C)C)C1=O | / | 1.8 | -13.0
NS(=O)(=O)c1ccc(NC(NC(=O)c2ccco2)C(=O)c2ccc(Cl)cc2)cc1 (stereo unspecified) | / | 44.7* | -0.2
O=C(NC(c1ccc(Cl)cc1)C1CC1)c1ccco1 (stereo unspecified) | -7.7 | 4.1 | -8.1
c1csc(C2=NN3C(C2)c2ccccc2OC3c2cccs2)c1 (stereo unspecified) | -4.5 | 2.6 | -6.7
CCOc1cc(/C=C2\SC(=S)N(NC(=O)c3ccccc3O)C2=O)ccc1O | 8.3 | 59.1* | -7.9
Cc1nc(SCCO)c2c3c(sc2n1)CCCC3 | 6.9 | -1.3 | -4.5
COc1cc2c(cc1OC)CN(S(=O)(=O)c1ccc(OC)c(N3CCN(S(=O)(=O)c4ccc(F)cc4F)CC3)c1)CC2 | -4.6 | 18.7 | -3.2
CN1C(=CC=C2C(=O)CC(C)(C)CC2=O)C(C)(C)c2ccccc21 | / | 297.8* | -8.0
CCc1nc2ccc(C(=O)N3CCN(c4ccccc4)CC3)cn2c1N(C)C=O | 0.3 | 3.1 | -1.5
NC(=S)N/N=c1\oc2ccccc2cc1-c1nc2ccccc2[nH]1 | / | -5.3 | -2.3
CCCCc1ccc(NC(=O)C2OC(c3ccncc3)=NN2C(C)=O)cc1 (stereo unspecified) | / | 29.2 | -0.2
COc1cc2oc(=O)c3c4c(cc5ccc(c1CCN(C)C)c2c53)OCO4 | 52.2* | 2.2 | 43.8*
